Experimental data: PMC7862700, “An all-to-all approach to the identification of sequence-specific readers for epigenetic DNA modifications on cytosine”

Experiments:
Experiment in all cases: DAPPL (digital affinity profiling via proximity ligation, sequencing); 10 mM Tris-HCl pH 7.5, 50 mM NaCl, 1 mM DTT, 4% glycerol, room temperature, 30 min; GST-TFs on glutathione beads, 16-mer random dsDNA library, 0.1% formaldehyde crosslink after washing; high values mean tight binding
Details in all cases: protein: recombinant; tags: N-terminal GST; dsDNA, one strand shown
FLI1 = molecular target: T1, FLI1 (Homo sapiens, UniProt Q01543 1-452)
T1 sequence: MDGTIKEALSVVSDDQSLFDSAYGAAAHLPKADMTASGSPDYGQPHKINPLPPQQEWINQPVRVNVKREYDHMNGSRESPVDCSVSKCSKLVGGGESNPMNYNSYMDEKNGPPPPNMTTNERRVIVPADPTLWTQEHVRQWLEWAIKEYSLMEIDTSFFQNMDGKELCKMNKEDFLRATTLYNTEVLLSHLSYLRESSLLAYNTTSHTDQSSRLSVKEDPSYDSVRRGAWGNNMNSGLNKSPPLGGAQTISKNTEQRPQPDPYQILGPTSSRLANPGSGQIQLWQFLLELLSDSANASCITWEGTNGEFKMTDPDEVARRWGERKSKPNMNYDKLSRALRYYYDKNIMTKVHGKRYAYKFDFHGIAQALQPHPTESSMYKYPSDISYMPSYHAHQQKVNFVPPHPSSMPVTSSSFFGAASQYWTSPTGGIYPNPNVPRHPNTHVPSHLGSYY
Outline: (§1)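 The binding signal reported is, for every hexamer, its read frequency for a factor over its read frequency for the tag-only sample. Reads came from pools of yeast-expressed, GST-fused human transcription factors on glutathione beads, barcoded with DNA and mixed with that sample, which were incubated with 200 nmole of a random double-stranded 16-mer DNA library in Tris/NaCl/DTT/glycerol buffer at room temperature for 30 min. After washing, the pools were crosslinked with 0.1% formaldehyde, proximity-ligated with BsaI/T4 ligase for 1 h at 37 °C, PCR-amplified and sequenced on an Illumina NextSeq500.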

ELK1 = molecular target: T2, ELK1 (Homo sapiens, UniProt P19419 1-428)
T2 sequence: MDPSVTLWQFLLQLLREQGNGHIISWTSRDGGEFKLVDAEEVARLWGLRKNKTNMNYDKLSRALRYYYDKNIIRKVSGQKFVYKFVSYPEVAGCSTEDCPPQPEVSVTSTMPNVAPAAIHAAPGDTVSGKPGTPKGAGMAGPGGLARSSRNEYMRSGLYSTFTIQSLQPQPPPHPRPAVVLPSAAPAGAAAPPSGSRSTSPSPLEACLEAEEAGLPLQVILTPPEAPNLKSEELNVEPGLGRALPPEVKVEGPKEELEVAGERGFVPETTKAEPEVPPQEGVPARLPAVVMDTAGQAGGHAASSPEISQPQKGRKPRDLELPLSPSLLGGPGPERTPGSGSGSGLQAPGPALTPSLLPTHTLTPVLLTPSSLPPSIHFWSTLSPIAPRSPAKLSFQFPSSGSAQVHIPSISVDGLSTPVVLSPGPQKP
Outline: as §1

GABPA = molecular target: T3, GABPA (Homo sapiens, UniProt Q06546 1-454)
T3 sequence: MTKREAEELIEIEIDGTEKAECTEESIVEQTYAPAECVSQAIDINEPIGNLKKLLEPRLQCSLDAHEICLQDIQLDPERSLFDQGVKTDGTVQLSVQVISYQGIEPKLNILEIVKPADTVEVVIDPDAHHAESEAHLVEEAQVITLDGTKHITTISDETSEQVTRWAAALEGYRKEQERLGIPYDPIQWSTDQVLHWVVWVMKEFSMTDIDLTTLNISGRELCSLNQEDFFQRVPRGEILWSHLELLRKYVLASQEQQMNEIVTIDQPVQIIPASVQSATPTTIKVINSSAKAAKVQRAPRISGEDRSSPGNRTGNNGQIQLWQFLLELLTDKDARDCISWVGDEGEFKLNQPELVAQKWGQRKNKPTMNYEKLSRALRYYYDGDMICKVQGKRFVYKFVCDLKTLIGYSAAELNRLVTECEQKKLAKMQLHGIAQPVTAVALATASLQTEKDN
Outline: as §1

ERG = molecular target: T4, ERG (Homo sapiens, UniProt P11308 1-479)
T4 sequence: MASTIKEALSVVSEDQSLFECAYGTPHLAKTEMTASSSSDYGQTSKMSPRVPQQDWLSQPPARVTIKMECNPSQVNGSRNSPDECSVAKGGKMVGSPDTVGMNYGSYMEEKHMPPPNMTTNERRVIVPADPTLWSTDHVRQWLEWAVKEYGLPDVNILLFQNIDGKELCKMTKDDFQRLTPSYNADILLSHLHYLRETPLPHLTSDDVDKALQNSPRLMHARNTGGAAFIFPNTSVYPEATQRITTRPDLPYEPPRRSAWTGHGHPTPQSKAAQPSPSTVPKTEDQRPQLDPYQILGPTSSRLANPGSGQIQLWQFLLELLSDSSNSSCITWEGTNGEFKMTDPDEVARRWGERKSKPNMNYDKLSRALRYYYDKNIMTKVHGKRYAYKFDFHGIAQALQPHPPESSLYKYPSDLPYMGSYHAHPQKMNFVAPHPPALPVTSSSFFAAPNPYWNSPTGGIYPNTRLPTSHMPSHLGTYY
Outline: as §1

ELF1 = ELF1 (Homo sapiens, UniProt P32519 1-619)
Chain of ELF1 (P32519 whole entry): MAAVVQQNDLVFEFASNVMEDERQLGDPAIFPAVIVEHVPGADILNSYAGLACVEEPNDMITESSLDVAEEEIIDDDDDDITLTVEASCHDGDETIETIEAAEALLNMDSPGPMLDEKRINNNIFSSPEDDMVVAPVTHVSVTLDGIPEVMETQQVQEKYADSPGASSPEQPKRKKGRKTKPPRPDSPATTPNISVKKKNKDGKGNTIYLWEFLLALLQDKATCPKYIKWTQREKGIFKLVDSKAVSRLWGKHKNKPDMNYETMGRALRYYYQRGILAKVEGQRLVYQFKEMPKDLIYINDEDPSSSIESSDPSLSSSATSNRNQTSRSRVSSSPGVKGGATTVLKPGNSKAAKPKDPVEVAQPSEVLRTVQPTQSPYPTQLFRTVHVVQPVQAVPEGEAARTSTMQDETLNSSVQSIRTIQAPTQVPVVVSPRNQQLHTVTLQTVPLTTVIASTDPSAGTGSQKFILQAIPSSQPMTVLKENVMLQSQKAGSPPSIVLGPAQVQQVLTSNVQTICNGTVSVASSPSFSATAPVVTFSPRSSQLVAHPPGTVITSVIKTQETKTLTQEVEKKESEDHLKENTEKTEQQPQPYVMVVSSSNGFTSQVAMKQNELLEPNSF
Outline: as §1

EHF = molecular target: T5, EHF (Homo sapiens, UniProt Q9NZC4 1-300)
T5 sequence: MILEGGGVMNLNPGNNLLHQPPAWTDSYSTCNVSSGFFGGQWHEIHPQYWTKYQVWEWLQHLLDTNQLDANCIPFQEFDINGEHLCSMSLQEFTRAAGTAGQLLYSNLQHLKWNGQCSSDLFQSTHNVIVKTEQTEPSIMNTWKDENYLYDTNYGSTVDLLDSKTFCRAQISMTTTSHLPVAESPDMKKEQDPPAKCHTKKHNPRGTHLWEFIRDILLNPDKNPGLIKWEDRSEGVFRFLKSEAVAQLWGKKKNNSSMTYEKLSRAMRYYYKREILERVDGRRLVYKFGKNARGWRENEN
Outline: as §1

SPI1 = SPI1 (Homo sapiens, UniProt P17947 1-270)
Outline: as §1

SPIB = SPIB (Homo sapiens, UniProt Q01892 1-262)
Chain of SPIB (Q01892 whole entry): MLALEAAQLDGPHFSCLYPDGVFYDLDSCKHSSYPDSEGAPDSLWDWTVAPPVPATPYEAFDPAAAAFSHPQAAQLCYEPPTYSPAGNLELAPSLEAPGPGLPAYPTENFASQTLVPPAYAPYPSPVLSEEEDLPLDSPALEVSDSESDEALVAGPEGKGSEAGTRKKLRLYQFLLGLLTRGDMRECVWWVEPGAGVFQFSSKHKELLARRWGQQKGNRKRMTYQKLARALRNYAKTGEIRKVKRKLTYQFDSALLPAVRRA
Outline: as §1

ELK3 = molecular target: T6, ELK3 (Homo sapiens, UniProt P41970 1-407)
T6 sequence: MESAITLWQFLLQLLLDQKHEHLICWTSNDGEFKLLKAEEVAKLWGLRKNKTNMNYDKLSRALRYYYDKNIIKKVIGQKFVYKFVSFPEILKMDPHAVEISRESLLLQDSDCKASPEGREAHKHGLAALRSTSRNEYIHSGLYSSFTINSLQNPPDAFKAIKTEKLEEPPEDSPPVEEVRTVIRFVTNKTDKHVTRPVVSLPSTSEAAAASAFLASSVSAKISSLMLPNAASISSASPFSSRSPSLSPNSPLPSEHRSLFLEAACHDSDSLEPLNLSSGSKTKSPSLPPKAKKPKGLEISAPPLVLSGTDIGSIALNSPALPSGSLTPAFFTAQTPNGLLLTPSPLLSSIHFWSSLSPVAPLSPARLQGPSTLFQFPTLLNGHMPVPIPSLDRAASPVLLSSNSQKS
Outline: as §1

## CTCAAT
FLI1
  binding signal: 1.28 fold enrichment (6-mer frequency, TF over GST control)
ELK1
  binding signal: 1.2 fold enrichment (6-mer frequency, TF over GST control)
GABPA
  binding signal: 1.28 fold enrichment (6-mer frequency, TF over GST control)
ERG
  binding signal: 1.27 fold enrichment (6-mer frequency, TF over GST control)
ELF1
  binding signal: 1.23 fold enrichment (6-mer frequency, TF over GST control)
EHF
  binding signal: 1.25 fold enrichment (6-mer frequency, TF over GST control)
SPI1
  binding signal: 1.33 fold enrichment (6-mer frequency, TF over GST control)
SPIB
  binding signal: 1.36 fold enrichment (6-mer frequency, TF over GST control)
ELK3
  binding signal: 1.34 fold enrichment (6-mer frequency, TF over GST control)

## TGGCTC
FLI1
  binding signal: 1.4 fold enrichment (6-mer frequency, TF over GST control)
ELK1
  binding signal: 1.43 fold enrichment (6-mer frequency, TF over GST control)
GABPA
  binding signal: 1.47 fold enrichment (6-mer frequency, TF over GST control)
ERG
  binding signal: 1.43 fold enrichment (6-mer frequency, TF over GST control)
ELF1
  binding signal: 1.46 fold enrichment (6-mer frequency, TF over GST control)
EHF
  binding signal: 1.34 fold enrichment (6-mer frequency, TF over GST control)
SPI1
  binding signal: 1.16 fold enrichment (6-mer frequency, TF over GST control)
SPIB
  binding signal: 1.39 fold enrichment (6-mer frequency, TF over GST control)
ELK3
  binding signal: 1.3 fold enrichment (6-mer frequency, TF over GST control)

## CTTTCC
FLI1
  binding signal: 2.05 fold enrichment (6-mer frequency, TF over GST control)
ELK1
  binding signal: 1.9 fold enrichment (6-mer frequency, TF over GST control)
GABPA
  binding signal: 1.83 fold enrichment (6-mer frequency, TF over GST control)
ERG
  binding signal: 2.04 fold enrichment (6-mer frequency, TF over GST control)
ELF1
  binding signal: 1.89 fold enrichment (6-mer frequency, TF over GST control)
EHF
  binding signal: 2.05 fold enrichment (6-mer frequency, TF over GST control)
SPI1
  binding signal: 1.84 fold enrichment (6-mer frequency, TF over GST control)
SPIB
  binding signal: 2.18 fold enrichment (6-mer frequency, TF over GST control)
ELK3
  binding signal: 2.1 fold enrichment (6-mer frequency, TF over GST control)

## TAGTAT
FLI1
  binding signal: 1.25 fold enrichment (6-mer frequency, TF over GST control)
ELK1
  binding signal: 1.34 fold enrichment (6-mer frequency, TF over GST control)
GABPA
  binding signal: 1.28 fold enrichment (6-mer frequency, TF over GST control)
ERG
  binding signal: 1.23 fold enrichment (6-mer frequency, TF over GST control)
ELF1
  binding signal: 1.29 fold enrichment (6-mer frequency, TF over GST control)
EHF
  binding signal: 1.38 fold enrichment (6-mer frequency, TF over GST control)
SPI1
  binding signal: 1.23 fold enrichment (6-mer frequency, TF over GST control)
SPIB
  binding signal: 1.33 fold enrichment (6-mer frequency, TF over GST control)
ELK3
  binding signal: 1.15 fold enrichment (6-mer frequency, TF over GST control)

## AATAAG
FLI1
  binding signal: 1.22 fold enrichment (6-mer frequency, TF over GST control)
ELK1
  binding signal: 1.21 fold enrichment (6-mer frequency, TF over GST control)
GABPA
  binding signal: 1.31 fold enrichment (6-mer frequency, TF over GST control)
ERG
  binding signal: 1.37 fold enrichment (6-mer frequency, TF over GST control)
ELF1
  binding signal: 1.24 fold enrichment (6-mer frequency, TF over GST control)
EHF
  binding signal: 1.22 fold enrichment (6-mer frequency, TF over GST control)
SPI1
  binding signal: 1.27 fold enrichment (6-mer frequency, TF over GST control)
SPIB
  binding signal: 1.3 fold enrichment (6-mer frequency, TF over GST control)
ELK3
  binding signal: 1.23 fold enrichment (6-mer frequency, TF over GST control)

## TTCTGG
FLI1
  binding signal: 1.36 fold enrichment (6-mer frequency, TF over GST control)
ELK1
  binding signal: 1.16 fold enrichment (6-mer frequency, TF over GST control)
GABPA
  binding signal: 1.32 fold enrichment (6-mer frequency, TF over GST control)
ERG
  binding signal: 1.31 fold enrichment (6-mer frequency, TF over GST control)
ELF1
  binding signal: 1.14 fold enrichment (6-mer frequency, TF over GST control)
EHF
  binding signal: 1.2 fold enrichment (6-mer frequency, TF over GST control)
SPI1
  binding signal: 1.24 fold enrichment (6-mer frequency, TF over GST control)
SPIB
  binding signal: 1.18 fold enrichment (6-mer frequency, TF over GST control)
ELK3
  binding signal: 1.48 fold enrichment (6-mer frequency, TF over GST control)

## TCCTCA
FLI1
  binding signal: 1.53 fold enrichment (6-mer frequency, TF over GST control)
ELK1
  binding signal: 1.47 fold enrichment (6-mer frequency, TF over GST control)
GABPA
  binding signal: 1.6 fold enrichment (6-mer frequency, TF over GST control)
ERG
  binding signal: 1.51 fold enrichment (6-mer frequency, TF over GST control)
ELF1
  binding signal: 1.49 fold enrichment (6-mer frequency, TF over GST control)
EHF
  binding signal: 1.65 fold enrichment (6-mer frequency, TF over GST control)
SPI1
  binding signal: 2.25 fold enrichment (6-mer frequency, TF over GST control)
SPIB
  binding signal: 1.6 fold enrichment (6-mer frequency, TF over GST control)
ELK3
  binding signal: 1.55 fold enrichment (6-mer frequency, TF over GST control)
